PubChem BioAssay AID1159580 (chemical genetic matrix, 2015)
The whole screen tested about 5,500 compounds, of which about 2,000 (36%) were called active. About 18% were inconclusive and are not listed. Cut-off read from the data, not from the text of the source: active = normalized growth mostly below about 0.91 (no sharp cut-off); inconclusive = no clear call, values can overlap the other calls; inactive = mostly above about 0.92. The list shows a part of the results.

Assay: chemical genetic growth profiling, strain panel (AID 1159580);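 note: tested at 20 µM; growth read once vehicle control cultures reached saturation at 30 °C; 1 = growth at the plate median or of vehicle wells; lower values mean less growth of the strain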
Conditions: growth OD
[1] = S. cerevisiae deletion strains, locus YAL013W, strain DEP1, active compounds read low
[2] = S. cerevisiae deletion strains, locus YBR229C, strain ROT2, active compounds read low
[3] = S. cerevisiae deletion strains, locus YDL101C, strain DUN1, active compounds read low
[4] = S. cerevisiae deletion strains, locus YDR150W, strain NUM1, active compounds read low
[5] = S. cerevisiae deletion strains, locus YEL061C, strain CIN8, active compounds read low
[6] = S. cerevisiae deletion strains, locus YGR078C, strain PAC10, active compounds read low
[7] = S. cerevisiae deletion strains, locus YHR030C, strain SLT2, active compounds read low
[8] = S. cerevisiae deletion strains, locus YHR087W, strain rtc3, active compounds read low
[9] = S. cerevisiae deletion strains, locus YJR043C, strain POL32, active compounds read low
[10] = S. cerevisiae deletion strains, locus YJR075W, strain HOC1, active compounds read low
[11] = S. cerevisiae deletion strains, locus YLR039C, strain RIC1, active compounds read low
[12] = S. cerevisiae deletion strains, locus YLR058C, strain SHM2 (second series), active compounds read low
[13] = S. cerevisiae deletion strains, locus YLR085C, strain ARP6, active compounds read low
[14] = S. cerevisiae deletion strains, locus YLR262C, strain YPT6, active compounds read low
[15] = S. cerevisiae deletion strains, locus YML094W, strain GIM5, active compounds read low
[16] = S. cerevisiae deletion strains, locus YMR219W, strain ESC1, active compounds read low
[17] = S. cerevisiae deletion strains, locus YMR263W, strain SAP30, active compounds read low
[18] = S. cerevisiae deletion strains, locus YNL153C, strain GIM3, active compounds read low
[19] = S. cerevisiae deletion strains, locus YNL298W, strain CLA4 (second series), active compounds read low
[20] = S. cerevisiae deletion strains, locus YNL322C, strain KRE1, active compounds read low
[21] = S. cerevisiae deletion strains, locus YNR030W, strain Alg12, active compounds read low
[22] = S. cerevisiae deletion strains, locus YPL055C, strain LGE1, active compounds read low
[23] = S. cerevisiae deletion strains, locus YPL241C, strain CIN2, active compounds read low
[24] = S. cerevisiae deletion strains, locus YPR135W, strain CTF4, active compounds read low
[25] = S. cerevisiae strains, strain wild type, active compounds read low

Measured: normalized growth

CC(=O)/C(=C\N(C)C)Sc1nnc(C(F)(F)F)n1C
inactive: [1] 1.06 | [2] 1.03 | [3] 0.968 | [4] 1.02 | [5] 1.01 | [6] 1.01 | [7] 1.06 | [8] 1.04 | S. cerevisiae deletion strains, locus YJL187C, strain SWE1, active compounds read low 0.998 | [9] 1.01 | [10] 0.987 | S. cerevisiae deletion strains, locus YKL190W, strain CNB1, active compounds read low 0.993 | [11] 1.05 | [12] 1 | [13] 1.16 | [14] 1.01 | [15] 1.06 | [16] 1.02 | [17] 1.01 | S. cerevisiae deletion strains, locus YNL128W, strain TEP1, active compounds read low 1.01 | [18] 1.02 | [19] 1.03 | [20] 1 | [21] 1.02 | [22] 1.09 | [23] 1.1 | [24] 1.21 | [25] 1.01

CC(=O)/C(=C\N(C)C)Sc1ccc(Cl)cc1
active: [1] 0.883 | [2] 0.82 | S. cerevisiae deletion strains, locus YCL061C, strain MRC1, active compounds read low 0.838 | [3] 0.897 | [6] 0.817 | [8] 0.832 | [9] 0.888 | [10] 0.776 | [12] 0.817 | [16] 0.86 | [17] 0.839 | [18] 0.793 | [20] 0.819
inactive: S. cerevisiae deletion strains, locus YDL134C, strain PPH21, active compounds read low 0.976 | [4] 0.859 | [5] 0.989 | [7] 1.02 | [11] 0.876 | [13] 1.12 | [14] 0.873 | [15] 1.07 | [19] 1.03 | [21] 1.03 | S. cerevisiae deletion strains, locus YOL006C, strain TOP1, active compounds read low 1.09 | [22] 0.933 | [23] 0.937 | [24] 1.29 | [25] 0.975

Cc1c(NCN2C(=O)CCC2=O)cc2c(c1[N+](=O)[O-])C(C)(C)CC2(C)C
inactive: S. cerevisiae deletion strains, locus YAR019C, strain CDC15, active compounds read low 0.963 | S. cerevisiae deletion strains, locus YBL105C, strain PKC1, active compounds read low 0.962 | S. cerevisiae deletion strains, locus YBR135W, strain CKS1, active compounds read low 0.967 | S. cerevisiae deletion strains, locus YBR136W, strain MEC1, active compounds read low 0.959 | S. cerevisiae deletion strains, locus YBR160W, strain CDC28, active compounds read low 0.967 | S. cerevisiae deletion strains, locus YDL017W, strain CDC7, active compounds read low 0.961 | S. cerevisiae deletion strains, locus YDL028C, strain MPS1, active compounds read low 0.962 | [3] 0.942 | S. cerevisiae deletion strains, locus YDL108W, strain KIN28, active compounds read low 0.965 | S. cerevisiae deletion strains, locus YDL132W, strain cdc53, active compounds read low 0.948 | S. cerevisiae deletion strains, locus YDL214C, strain PRR2, active compounds read low 0.925 | S. cerevisiae deletion strains, locus YDR052C, strain DBF4, active compounds read low 0.956 | S. cerevisiae deletion strains, locus YDR054C, strain cdc34, active compounds read low 0.958 | S. cerevisiae deletion strains, locus YDR226W, strain ADK1, active compounds read low 0.955 | S. cerevisiae deletion strains, locus YDR477W, strain SNF1, active compounds read low 0.913 | S. cerevisiae deletion strains, locus YER123W, strain YCK3, active compounds read low 0.9 | S. cerevisiae deletion strains, locus YER133W, strain GLC7, active compounds read low 0.879 | S. cerevisiae deletion strains, locus YFL009W, strain cdc4, active compounds read low 0.957 | S. cerevisiae deletion strains, locus YFL029C, strain CAK1, active compounds read low 0.95 | S. cerevisiae deletion strains, locus YFR003C, strain YPI1, active compounds read low 0.961 | S. cerevisiae deletion strains, locus YFR019W, strain FAB1, active compounds read low 0.952 | S. cerevisiae deletion strains, locus YFR028C, strain CDC14, active compounds read low 0.956 | S. cerevisiae deletion strains, locus YGR040W, strain KSS1, active compounds read low 0.912 | S. cerevisiae deletion strains, locus YGR052W, strain FMP48, active compounds read low 0.933 | S. cerevisiae deletion strains, locus YGR092W, strain DBF2, active compounds read low 0.931 | [7] 0.909 | S. cerevisiae deletion strains, locus YHR079C, strain IRE1, active compounds read low 0.894 | S. cerevisiae deletion strains, locus YHR082C, strain KSP1, active compounds read low 0.993 | S. cerevisiae deletion strains, locus YHR205W, strain SCH9, active compounds read low 0.904 | S. cerevisiae deletion strains, locus YIL147C, strain SLN1, active compounds read low 0.963 | S. cerevisiae deletion strains, locus YJL095W, strain BCK1, active compounds read low 0.839 | S. cerevisiae deletion strains, locus YJL128C, strain PBS2, active compounds read low 0.901 | S. cerevisiae deletion strains, locus YJL157C, strain FAR1, active compounds read low 0.92 | S. cerevisiae deletion strains, locus YJR016C, strain ILV3, active compounds read low 0.96 | S. cerevisiae deletion strains, locus YJR066W, strain TOR1 (second series), active compounds read low 0.861 | S. cerevisiae deletion strains, locus YJR066W, strain TOR1, active compounds read low 1.03 | S. cerevisiae deletion strains, locus YKL048C, strain ELM1, active compounds read low 0.928 | S. cerevisiae deletion strains, locus YKL067W, strain YNK1, active compounds read low 0.929 | S. cerevisiae deletion strains, locus YKL101W, strain HSL1, active compounds read low 0.922 | S. cerevisiae deletion strains, locus YKL193C, strain SDS22, active compounds read low 0.95 | S. cerevisiae deletion strains, locus YKL203C, strain TOR2, active compounds read low 0.978 | S. cerevisiae deletion strains, locus YLR133W, strain CKI1, active compounds read low 0.944 | S. cerevisiae deletion strains, locus YLR403W, strain SFP1, active compounds read low 0.921 | S. cerevisiae deletion strains, locus YML070W, strain DAK1, active compounds read low 0.911 | S. cerevisiae deletion strains, locus YMR001C, strain CDC5, active compounds read low 0.956 | S. cerevisiae deletion strains, locus YMR205C, strain PFK2 (second series), active compounds read low 0.927 | S. cerevisiae deletion strains, locus YMR277W, strain FCP1, active compounds read low 0.96 | S. cerevisiae deletion strains, locus YNL006W, strain LST8, active compounds read low 0.954 | S. cerevisiae deletion strains, locus YNL020C, strain ARK1, active compounds read low 0.932 | S. cerevisiae deletion strains, locus YNL161W, strain CBK1, active compounds read low 0.95 | S. cerevisiae deletion strains, locus YNL183C, strain NPR1, active compounds read low 0.977 | S. cerevisiae deletion strains, locus YNL207W, strain RIO2, active compounds read low 0.965 | S. cerevisiae deletion strains, locus YNL222W, strain SSU72, active compounds read low 0.959 | S. cerevisiae deletion strains, locus YNL307C, strain MCK1 (second series), active compounds read low 0.94 | S. cerevisiae deletion strains, locus YOL078W, strain AVO1, active compounds read low 0.952 | S. cerevisiae deletion strains, locus YOL136C, strain PFK27, active compounds read low 0.914 | S. cerevisiae deletion strains, locus YOR061W, strain CKA2, active compounds read low 0.945 | S. cerevisiae deletion strains, locus YOR119C, strain RIO1, active compounds read low 0.951 | S. cerevisiae deletion strains, locus YOR231W, strain MKK1, active compounds read low 0.943 | S. cerevisiae deletion strains, locus YOR329C, strain SCD5, active compounds read low 0.961 | S. cerevisiae deletion strains, locus YPL031C, strain PHO85, active compounds read low 0.899 | S. cerevisiae deletion strains, locus YPL153C, strain RAD53, active compounds read low 0.905 | S. cerevisiae deletion strains, locus YPL204W, strain HRR25, active compounds read low 0.891 | S. cerevisiae deletion strains, locus YPL209C, strain IPL1, active compounds read low 0.957 | S. cerevisiae deletion strains, locus YPL256C, strain CLN2, active compounds read low 0.87 | S. cerevisiae deletion strains, locus YPR025C, strain CCL1, active compounds read low 0.952 | S. cerevisiae deletion strains, locus YPR106W, strain ISR1, active compounds read low 0.949 | S. cerevisiae deletion strains, locus YPR111W, strain DBF20, active compounds read low 0.943 | S. cerevisiae deletion strains, strain NNK1, active compounds read low 0.937 | S. cerevisiae deletion strains, strain TSCII, active compounds read low 0.953
active: S. cerevisiae deletion strains, locus YLR113W, strain HOG1, active compounds read low 0.861
